Test results reported in PubChem BioAssay (NCI).
About 79,000 compounds went through this panel and 15% of them were active in at least one assay; those are over-represented in the sample as a whole. No stated cut-off is given here; in the data, active means growth inhibition above about 70%; inactive means the rest.

Tests used:
[1] = NCI Yeast Anticancer Drug Screen. Data for the rad50 strain (AID 155);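 further: 0% = growth of vehicle-only cultures of the same strain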; conditions: S. cerevisiae rad50 strain growth inhibition; at 50.0 µM; stronger effect = higher value
Outline: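 Inhibition values express reduced yeast growth in compound-treated cultures relative to vehicle-treated controls.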

[2] = NCI Yeast Anticancer Drug Screen. Data for the mec2-1 strain (AID 157); conditions: S. cerevisiae mec2-1 strain, at 50.0 µM, stronger effect = higher value
Outline: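 Readout is yeast growth inhibition, normalised to vehicle-treated controls, in the mec2-1 strain exposed to compound.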

[3] = NCI Yeast Anticancer Drug Screen. Data for the sgs1 mgt1 strain (AID 161);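 further: 0% = growth of cultures given vehicle only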; conditions: S. cerevisiae sgs1 mgt1 strain, at 50.0 µM, stronger effect = higher value
Outline: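 Yeast cells carrying a defined DNA-repair defect were exposed to test compounds. Growth inhibition was measured relative to vehicle-treated controls.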

[4] = NCI Yeast Anticancer Drug Screen. Data for the cln2 rad14 strain (AID 165);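 further: 0% = growth equal to vehicle treated cultures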; conditions: S. cerevisiae cln2 rad14 strain, at 50.0 µM, stronger effect = higher value
Outline: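 Relative to vehicle controls, growth inhibition of compound-treated cln2 rad14 yeast was recorded.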

[5] = NCI Yeast Anticancer Drug Screen. Data for the mlh1 rad18 strain (AID 175); conditions: S. cerevisiae mlh1 rad18 strain growth inhibition; at 50.0 µM; stronger effect = higher value
Outline: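 Test agents were incubated with a yeast strain of defined genotype (DNA damage repair defect). Inhibition of growth was derived by comparison with vehicle-exposed cultures.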

[6] = NCI Yeast Anticancer Drug Screen. Data for the bub3 strain (AID 167); conditions: S. cerevisiae bub3 mutant strain, at 50.0 µM, stronger effect = higher value
Outline: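 Steps: expose the mutant yeast strain to compound; grow alongside vehicle-treated cultures; measure growth; express inhibition against the vehicle cultures.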

Measured: growth inhibition

C(=C1/NC(c2ccccc2)=Nc2ccccc21)/c1ccccc1
inactive: [1] 24.3% | [2] -0.5% | [3] 10.9% | [4] 37.6% | [5] 29.8%

Cc1ccc(S(=O)(=O)Nc2ccc([N+](=O)[O-])cc2[N+](=O)[O-])cc1
inactive: [1] 17.5% | [2] 15.3% | [3] -1.65% | [4] 9.85% | [5] 17.8%

C/C(=N\[N+](C)(C)C)c1ccc(C)c(C)c1
inactive: [1] 9.45% | [2] -38% | [3] -23.2% | [4] 17.9% | [5] -5%

CCOC(=O)c1ccc(NC(=O)CCCCCCCCC(=O)Nc2ccc(C(=O)OCC)cc2)cc1
inactive: [1] 7.5% | [2] -5.6% | [3] -0.85% | [4] -8.45% | [5] -6.95%

CC(=O)n1[nH]c(=O)c2ncccc2c1=O
inactive: [1] 2.75% | [2] 7.6% | [3] 9.45% | [4] -6.6% | [6] -8.45% | [5] 9%

CC[N+](C)(C)CC(O)(O)C(F)F
inactive: [1] -28.1% | [2] -32.7% | [3] -17.1% | [4] 2.25% | [5] -16.2%

NC(Cc1ccccc1)C(=O)O (stereo not drawn)
inactive: [1] -20.7% | [2] -12.4% | [3] -33.9% | [4] -73.7% | [6] -24.9% | [5] -20.6%

COC(=O)C(C)NC(=O)C(C)NC(=O)c1cc(OC)c(OC)c(OC)c1 (stereo not drawn)
inactive: [1] 28.2% | [2] 17.8% | [3] 17.4% | [4] 17.1% | [5] 15.8%

CCC(CC)CC(=O)OC/C(=N\Nc1ccc([N+](=O)[O-])cc1[N+](=O)[O-])c1ccc(-c2ccccc2)cc1
inactive: [1] -30.9% | [2] 0.15% | [3] -2.85% | [4] -33.8% | [5] -7%

CCCCNC(=O)/N=C/c1c(O)c2ccccc2oc1=O
inactive: [1] 7.9% | [2] -10.1% | [3] -13.4% | [4] -1.5% | [5] -16.6%

O=C(O)C(NCCCNC(C(=O)O)c1ccccc1)c1ccccc1 (stereo not drawn)
inactive: [1] 22.4% | [2] 14.2% | [3] 22.6% | [4] 37.6% | [5] 19.1%

C/C(C=C(C#N)C#N)=C\c1ccccc1
inactive: [1] 25.3% | [2] 11.3% | [3] -5.7% | [4] 14.2% | [5] 17.6%

O=c1[nH]c(=O)n(C2CC(O)C(CO)O2)cc1Cl (stereo not drawn)
inactive: [1] 0.75% | [2] -11.1% | [3] 2.9% | [4] 11.8% | [5] 2.25%

Clc1ccc2ncccc2c1
inactive: [1] 29.8% | [2] 18% | [3] 7.7% | [4] -24.1% | [5] 17%

O=C(O)CCCc1ccccc1[N+](=O)[O-]
inactive: [1] -16.7% | [2] -41.8% | [3] -6.4% | [4] -2.35% | [5] -19.8%

O=C(O)c1c(Cl)c(Cl)c(Cl)c(C(=O)O)c1Cl
inactive: [1] -2.05% | [2] 2.2% | [3] 7.25% | [4] -36.1% | [5] 19.2%

O=[N+]([O-])c1ccc2nc(Cl)cnc2c1
inactive: [1] 25.2% | [2] 31.2% | [3] 16.5% | [4] -5.2% | [5] 38.6%

COC(c1ccc(C(C)(C)C)cc1)(c1ccc(C(C)(C)C)cc1)c1cc(C(O)(c2cc(C(OC)(c3ccc(C(C)(C)C)cc3)c3ccc(C(C)(C)C)cc3)c(C)cc2C)c2cc(C(OC)(c3ccc(C(C)(C)C)cc3)c3ccc(C(C)(C)C)cc3)c(C)cc2C)c(C)cc1C
inactive: [1] -26.8% | [2] -12.7% | [3] -12.8% | [4] 13.8% | [5] -9.05%

O=C(CC1=Nc2nnc(-c3nnc4n3C(=O)C(CC(=O)C3CC3)=N4)n2C1=O)C1CC1
inactive: [1] -10% | [2] 2.95% | [3] -5.25% | [4] -16.6% | [5] -3.8%

CC(=O)OC1CC[C@@]2(C)C(C1)CC(OC(C)=O)[C@@H]1C2CC(OC(C)=O)[C@]2(C)C(C(C)CC=C(c3ccc(Cl)cc3)c3ccc(Cl)cc3)CCC12 (stereo partly drawn)
inactive: [1] 0.4% | [2] 2.8% | [3] 3.05% | [4] 11.1% | [5] 5%

CN(C(N)=O)C1CCCC1
inactive: [1] 12% | [2] -21.3% | [3] -5.65% | [4] 1.4% | [5] 6.35%

O=C1CCC(c2nc3ccccc3o2)C(=O)N1 (stereo not drawn)
inactive: [1] -5.1% | [2] -20.5% | [3] -10.6% | [4] 0.65% | [5] -13.7%

O=C(OCc1ccccc1)/C(c1ccccc1)=[N+]1/C(=S)Nc2ccc([N+](=O)[O-])cc21
inactive: [1] 3% | [2] -5% | [3] 1.6% | [4] 3.8% | [5] 7.9%

COc1ccc(N=C(C)C2C(=O)c3ccccc3C2=O)cc1
inactive: [1] 44% | [2] -21.9% | [3] -10.2% | [4] 13.7% | [5] -30.7%

CC(=O)CC(=O)Nc1ccc(-c2ccccc2)cc1
inactive: [1] 19.7% | [2] 3.95% | [3] 18.1% | [4] -16.2% | [5] -0.35%

CC(=O)ONc1nc(C)c(CCC2OCCO2)c(SC(=N)N)n1
inactive: [1] 28.9% | [2] 27.2% | [3] 30% | [4] 14.9% | [5] 38.2%

COc1cc(/C=C/c2ccnnc2)cc(OC)c1OC
inactive: [1] -9.2% | [2] 15.3% | [3] 16.8% | [4] -0.35% | [6] 15.3% | [5] -34.6%

CCOC(=O)/C(O)=C(\C#N)c1cc(C)ccc1C
inactive: [1] -7.5% | [2] -14.6% | [3] -2.7% | [4] 0.45% | [5] 10.8%

Cc1ccc(S(=O)(=O)N2C(=N)C(=S)N(C)C2=O)cc1
inactive: [1] -42.9% | [2] -10.3% | [3] -15.4% | [4] -30.4% | [5] 12.4%

CC1C2(C)OC(=N)C(C#N)(C(c3ccccc3)O2)C1(C#N)C#N (stereo not drawn)
inactive: [1] 8.7% | [2] -5.15% | [3] -13.4% | [4] 6.25% | [5] -23.6%

C[N+](C)(C)CC(=O)N/N=C(/Cc1cc(=O)oc2cc(O)ccc12)C(=O)Nc1ccc(Cl)cc1
inactive: [1] 7.35% | [2] -2.45% | [3] -11.3% | [4] -15.7% | [5] -10.8%

CCOC(=O)C(Cl)C(C)(O)c1ccccc1 (stereo not drawn)
inactive: [1] 11.2% | [2] -3.65% | [3] 11.9% | [4] -46.7% | [5] 17.8%

COc1cc(O)c(OC)c(O)c1C(C)=O
inactive: [1] -3.5% | [2] -11.2% | [3] -17.4% | [4] -19.7% | [5] -0.65%

O=C(O)COc1ccccc1Cl
inactive: [1] 34.6% | [2] 13.3% | [3] 22.5% | [4] 19.8% | [5] 11.8%

COc1cc2c(cc1OC)C1Cc3ccc(OC)c(OC)c3C[N+]1([O-])CC2 (stereo not drawn)
inactive: [1] -24.9% | [2] -16.8% | [3] -6.95% | [4] 9.6% | [5] -3.2%

CCCCCCCCCCCCCCCCC(NC(C)=O)(C(=O)OCC)C(=O)OCC
inactive: [1] 23.9% | [2] 1.65% | [3] 20.9% | [4] 30.2% | [5] 23.6%

Oc1ccccc1-c1cc(-c2ccccc2)nc(NCCCCNc2nc(-c3ccccc3)cc(-c3ccccc3O)n2)n1
inactive: [1] -5.05% | [2] -3.95% | [3] -14.7% | [4] -21.8% | [5] -2.65%

C=C(Cl)COc1ccc(-c2ccccc2)cc1
inactive: [1] 28.4% | [2] 6.9% | [3] 16.5% | [4] -2.7% | [5] 1.2%

CCC(/C=C\C(C)C1CCC2C3CC=C4CC(OS(=O)(=O)c5ccc(C)cc5)CCC4(C)C3CCC12C)C(C)C (stereo not drawn)
inactive: [1] -9.9% | [2] -3.95% | [3] -16.6% | [4] -5.6% | [5] -32.1%

Cc1cc(C)c([N+](=O)[O-])c(N)n1
inactive: [1] 8.45% | [2] -6.6% | [3] -5.85% | [6] 1.2% | [5] -12.1%
